Experimental data taken from PubChem BioAssay (NCATS).
Records with an inconclusive call do not appear. A call without a number means that no potency is given here. Active and inactive are the calls of the source. Calls follow the shape of the dose curve; as a rule, active = well fitted inhibition curve with a large enough effect; inconclusive = small, poorly fitted or top-dose-only effect; inactive = no such curve, though single readings can be large or run the other way.

Columns and labels:
[1] = tested on: Zika virus NS2B-NS3 protease (unlinked complex); assay: Primary screen GU Rhodamine qHTS for Zika virus inhibitors: Unlinked NS2B-NS3 protease assay (AID 1347159); also: nearly all actives have a fitted effect of over 60% in size; also: potency is read from the fitted curve at half-maximal effect
Summary of the method: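 Percent inhibition derives from the 15-min fluorescence change (ex 480, em 540 nm), normalized to no-enzyme and no-inhibitor wells. Reactions contained 25 nM NS2B-NS3 complex and 1.5 microM substrate in 10 mM Tris-HCl pH 8.0.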

[2] = tested on: Zika virus NS2B-NS3 protease (linked construct); assay: Primary screen NINDS Rhodamine qHTS for Zika virus inhibitors (AID 1347160); also: nearly all actives have a fitted effect of over 55% in size
Summary of the method: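 In 10 mM Tris-HCl pH 8.0 containing 0.01% Tween 20, linked NS2B-NS3 protease (25 nM final) is exposed to test compounds for 15 min. Cleavage of 1.5 microM Rhodamine110 substrate is tracked by fluorescence over 15 min.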

COC(=O)/C=C/C12COC(C)(C)C1C(O)C(OC(C)=O)C1(C)C2CCC2(C)C(c3ccoc3)OC(=O)C3OC321 (stereo not given)
Potency [1]: inactive
Potency [2]: inactive

COc1cc(O)cc(C)c1C(=O)O[C@@H]1[C@H](O)[C@@H](CO)O[C@H]1n1ccc(=O)[nH]c1=O
Potency [1]: inactive
Potency [2]: inactive

O=C(CC1C(=O)Nc2ccccc21)OC[C@H]1O[C@@H](OCCc2ccc(O)cc2)[C@H](O)[C@@H](O)[C@@H]1O (stereo not given in full)
Potency [1]: inactive
Potency [2]: inactive

C[S+](CC[C@H](N)C(=O)[O-])C[C@H]1O[C@@H](n2cnc3c(N)ncnc32)[C@H](O)[C@@H]1O (stereo not given in full)
Potency [1]: inactive
Potency [2]: inactive

CN(c1ccccc1CNc1nc(Nc2ccc3c(c2)CC(=O)N3)ncc1C(F)(F)F)S(C)(=O)=O
Potency [1]: inactive
Potency [2]: inactive

C/C(=C\CCC1(C)C2CCC(C2)C1(C)O)C(=O)O (stereo not given)
Potency [1]: 22.4 µM (active)
Potency [2]: inactive

C[C@H]1CC(=O)Nc2cccc(-c3cnn(C(C)(C)C)c3)c2N1
Potency [1]: inactive
Potency [2]: inactive

C=C(C)C1CCC2(C(=O)O[C@@H]3O[C@H](CO[C@@H]4O[C@H](CO)[C@@H](O)[C@H](O)[C@H]4O)[C@@H](O)[C@H](O[C@@H]4O[C@@H](C)[C@H](O)[C@@H](O)[C@H]4O)[C@H]3O)CCC3(C(=O)O)C(CCC4C5(C)CCC(O)C(C)(C)C5CCC43C)C12 (stereo not given in full)
Potency [1]: inactive
Potency [2]: inactive

OC[C@H]1O[C@@H](OC(CCCCc2ccc(O)cc2)CCc2ccc(O)cc2)[C@H](O)[C@@H](O)[C@@H]1O (stereo not given in full)
Potency [1]: inactive
Potency [2]: inactive

O=C(Nc1ccc(-c2ccncc2)cc1)N[C@H](CO)c1ccccc1
Potency [1]: inactive
Potency [2]: inactive
